This is one part of a sample in which hits are shown more often than they occur.
Tgondii IFNg: T. gondii growth inhibition with IFN-gamma, primary screen, cell-based; Toxoplasma gondii growth in IFN-gamma-treated host cells; hits give low values; activity change, negative = inhibition, % (test concentration not listed); hit rate 3.8% among 69,000; in the data active means activity change below about -70%, passing the limit was not always enough;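 further: host cells are HeLa cells infected with Toxoplasma gondii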
Starred values were filed as active, the others as inactive; i = inactive; ! = a repeat was not active.

SMILES	Tgondii IFNg
Cc1nnsc1-c1noc(CS(=O)(=O)c2ccc(Cl)cc2)n1	40.2
C[C@@H]1CN([C@@H](C)CO)S(=O)(=O)c2ccc(-c3ccc(F)cc3)cc2O[C@H]1CN(C)Cc1ccccc1C(=O)O	-15.1
CN(CCOP(=O)(O)O)C(=N)N	-11.0
C[C@@H]1CN([C@@H](C)CO)C(=O)CCCn2nncc2CO[C@@H]1CN(C)Cc1cccc2c1OCCCO2	-46.5
O=C(Cc1cccnc1)NCc1ccc(-c2ccc(F)cc2)o1	-2.7
CCNc1ncc(C(=O)N2CCC(Cc3nn(C)c(=O)n3CC)CC2)cn1	3.8
Cc1ncsc1CCN(C)C1CCCNC1 (configuration not stated)	7.0
COc1ccc(C[C@H](N)C(=O)N[C@@H]2[C@@H](CO)OC(n3cnc4c(N(C)C)ncnc43)[C@@H]2O)cc1 (some centres not stated)	-79.5*!
Cc1cccc(CN2CCC3(CC2)C(=O)N(C)C3c2ccccc2)n1 (configuration not stated)	2.1
CC(=O)O[C@@H]1CC2C(C)(C)C(=O)C=C[C@]2(C)C2CC[C@@]3(C)[C@H](c4ccoc4)OC(=O)[C@H]4O[C@]43[C@@]21C (some centres not stated)	16.1
COc1ccc(CCNc2cc(C)nc3ncnn23)cc1OC	-10.5
Cc1ccc(N2CCCC2=O)cc1S(=O)(=O)Nc1ccc(N2CCCC2=O)cc1	-90.5*
CN1CCN(CCCN(C)CC(C)(C)c2ccc(Cl)cc2)CC1	-9.2
Cc1ccc(C2c3[nH]c4ccccc4c3CCN2C(=O)CCc2ccccc2)cc1 (configuration not stated)	-79.9*
O=C1OC(=O)C2C3CCC(O3)C12 (configuration not stated)	-74.6*
COc1cc(C(=O)OCCCN(C)C)cc(OC)c1OC	0.1
CCOCC(=O)N1CCC2(CCC(=O)N(C)CC2)CC1	-1.1
COc1ccc(SCC(O)CNCc2ccc(Cl)cc2)cc1 (configuration not stated)	-79.9*
Cc1oc(-c2ccc(C(=O)NCCN3CCOCC3)cc2)nc1CN1CCc2ccccc21	54.8
O=C(O)CSc1nnc(C2CC2)n1-c1ccccc1C(F)(F)F	-47.5
CN(C)c1cc(Nc2ccccc2)c2c(=O)n(C)c(=O)n(C)c2n1	-83.7*
O=c1cc2nn[nH]n2nc1-c1ccccc1	123.6
CCc1cccc(NC(=O)CN2CCC3(CC2)N=C(c2ccc(F)cc2)C(=O)N3)c1	34.0
Cc1ccc(CN2CCCC3(COCCN(c4cnccn4)C3)C2)s1 (configuration not stated)	-94.3*
CCn1nc(CC(C)C)cc1C(=O)N1CCCC1Cn1cccn1 (configuration not stated)	5.5
SMILES	Tgondii IFNg
COc1ccc(CCN2CCC(CNS(=O)(=O)c3ccc4[nH]c(=O)ccc4c3)CC2)cc1	-3.4
CNC(=O)[C@@H]1C[C@@H]2CN(C(=O)C3CCOCC3)C[C@@H]2N1C(C)C	-6.8
CCn1c(-c2cc(NC(=O)c3ccncc3)n[nH]2)cc2c(OC)cccc21	-103.0*
COc1ccc2c(c1)CCC1C2CC[C@@]2(C)C1CC[C@@H]2O (some centres not stated)	-45.6
COc1cccc(CN2CCCC(c3ccc4c(NCc5cccc(C)n5)n[nH]c4n3)C2)c1 (configuration not stated)	-83.4*
O=C(C[C@@H]1CC[C@@H](NC(=O)c2cccnc2)[C@H](CO)O1)NCc1ccc(Cl)c(Cl)c1	2.2
OCC1(O)CCCN(Cc2nc3ccccc3s2)CC1 (configuration not stated)	24.8
CN(C)c1cncc(-c2cccc(-n3cccn3)c2)n1	190.4
Cc1cccc(-c2c(-c3ccccc3)ncn2CCc2cn[nH]c2)c1C	-46.7
Cc1ccc(Oc2ncccc2CNc2nc(C(F)(F)F)nc(C)c2C)cn1	-42.1
Cc1ccc(C(=O)Nc2c(C(=O)N3CCN(c4ncccn4)CC3)[nH]c3ccccc23)cc1	-7.0
CCn1c(CC2CCN(C(=O)c3cccc(-n4cccn4)c3)CC2)nn(C)c1=O	2.5
CCn1cc(C(=O)N2CCc3c(nc(-c4ccccc4)nc3N(C)C)C2)cn1	-9.0
Cc1cccc(NC(=O)Cn2ncc3c(N4CCCC4)ncnc32)c1C	60.5
CC(C)CN(Cc1ccsc1)C(=O)c1coc(CN2CCOCC2)c1	0.8
N#Cc1cc2c(ccc3ccccc32)oc1=N	142.2
C=CCN1CC[C@H]2[C@@H]1CCN2S(=O)(=O)c1cccs1	-40.5
CC1CCN(c2ncnc3c2cnn3CC(=O)Nc2ccc(F)c(Cl)c2)CC1	-85.7*
COc1ccc2c3c([nH]c2c1)C1(NCC3)C(=O)Nc2ccccc21 (configuration not stated)	38.2
COc1cc(CNc2ccc3[nH]c(=O)[nH]c3c2)ccc1OCc1ccccc1	162.5
COCCCNC(=O)Cn1c(=O)c(S(=O)(=O)c2ccccc2)cc2cc(C)ccc21	-7.1
CCc1nc(SCC(=O)N2CCc3[nH]nc(C4CCC4)c3C2)n[nH]1	0.6
Cc1ccc(CNC(=O)c2nc(Nc3ccc(F)cc3)c3ccccc3n2)o1	-48.1
COc1ccc2cc(-c3cc(C(F)(F)F)nc(N)n3)ccc2c1	4.0
Cc1ccc(CN2CCC(c3nc4ccc(N5CCOCC5)cn4n3)CC2)o1	-46.8
